# Test results as given in PubChem BioAssay (NCI).
# This is part of a sample that, as a whole, favours compounds with a hit. Of some 83,000 tested, about 20% had one in any assay.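 Single-concentration screen, 48 h exposure, 96-well plates. Endpoint: percent growth. Below 10 = active.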 Unmarked numbers belong to inactive results.
# Test system: COLO 205 colon
# Assay: NCI-60 one-dose screen, 48 h (100 = growth as untreated, 0 = no growth, -100 = all killed)
# Conditions: 10 µM unless noted
row,Compound,growth [%]
1,O=S(=O)(NCCNc1nccc(-c2c(-c3ccc(F)c(O)c3)nc3occn23)n1)c1ccc(Cl)cc1,67.7
2,Nc1ncnc2c1N=C(c1ccc(Br)cc1)CC(c1cccc(Nc3ccnc4cc(C(F)(F)F)ccc34)c1)N2 (centres undefined),54.6
3,Nc1ncc(-c2ccc3ncnc(Nc4cccc(Cl)c4)c3c2)cn1,51.2
4,O=C(Nc1ccccc1)Nc1ncnc2c1ncn2-c1ccc(Cl)cc1,86.8
